Screens from PubChem BioAssay.
In the library only some 3.5% were active in any assay of this set; here they are far more common.
GPR151 ag – activators of human GPR151. actives 1% (n = 650,000). activation, % at 11.2 µM. AID 1508602. PathHunter beta-arrestin GPR151 cells, luminescence; in the data active = activation above about 4.9%;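 note: 0% = median of compound wells and 100% = cells with positive control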
Target sequence (Q8TDV0 whole entry, looked up): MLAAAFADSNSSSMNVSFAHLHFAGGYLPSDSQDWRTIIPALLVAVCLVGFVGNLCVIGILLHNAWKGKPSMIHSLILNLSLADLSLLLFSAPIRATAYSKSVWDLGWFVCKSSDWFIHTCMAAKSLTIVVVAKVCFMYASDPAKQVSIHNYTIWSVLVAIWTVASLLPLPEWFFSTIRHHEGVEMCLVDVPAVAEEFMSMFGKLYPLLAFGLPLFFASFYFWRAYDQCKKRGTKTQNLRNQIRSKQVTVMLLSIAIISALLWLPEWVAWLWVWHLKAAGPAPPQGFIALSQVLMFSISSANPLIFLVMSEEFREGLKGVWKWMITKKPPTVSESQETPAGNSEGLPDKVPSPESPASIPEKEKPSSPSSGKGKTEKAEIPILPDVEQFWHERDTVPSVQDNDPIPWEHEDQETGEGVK
TEAD-YAP block – TEAD-YAP interaction inhibition | HEK-TIYL cells, TEAD-Gal4/YAP UAS-luciferase luminescence | inhibition, % at 9.12 µM | actives 1.4% (n = 640,000); in the data active = inhibition above about 32%;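 note: 0% = median of test compound wells and 100% = reference inhibitor wells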
MITF primary – human MITF inhibition, primary screen; AlphaScreen MITF homodimerization, bead proximity signal; AID 1259374; inhibition, % at 2.6 µM; actives 0.91% (n = 650,000); O75030; in the data active = inhibition above about 50%;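 note: 0% = vehicle wells with protein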
FBW7 activator – activators of human E3 ligase FBW7; Q969H0; AlphaScreen FBW7–phospho-cyclin E peptide binding, activator screen; normalized activity (activation), % at 26.1 µM; actives 0.13% (n = 650,000); in the data active = normalized activity above about 1.9%;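 note: purified mutant Fbw7 with reduced substrate affinity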
Starred values were filed as active, the others as inactive.

SMILES | GPR151 ag | TEAD-YAP block | MITF primary | FBW7 activator
Cc1ccc(CCC(=O)Nc2ccc(Cl)cn2)o1 | -1 | 41* | 4 | 0
C=C(C)CN1C(=O)NC(CC)(C2CCN(CC3=CC[C@H]4C[C@@H]3C4(C)C)CC2)C1=O (stereo not given in full) | 2 | 43* | 11 | 0
COc1ccc(-c2cn3cc(C)ccc3n2)cc1 | -8 | 82* | -3 | 0
CCCCN(C(=O)CCl)C1CCS(=O)(=O)C1 (stereo not given) | 2 | 73* | 6 | 0
CCC1CCCCN1CCN1C(=O)C2C(C(=O)Nc3cc(C)cc(C)c3)C3C=CC2(O3)C1C(=O)NC1CCCC(C)C1C (stereo not given) | 0 | 8 | 15 | 1
COc1ccc(Nc2nc(C)cc(NCc3cccc(C(F)(F)F)c3)n2)cc1 | 0 | 38* | 6 | 0
Cc1cc2cc3c(N)c(C(=O)Nc4nc(C)c(C)s4)sc3nc2cc1C | 2 | -16 | -3 | 46*
COC(=O)/C=C1\S/C(=N\N=C\c2ccc3c(c2)OCO3)NC1=O | -1 | -2 | -1 | 0
CCOC(=O)c1c(NC(=O)CSc2nnc(CNC(=O)COc3ccc(Cl)cc3)n2C)sc2c1CCCCC2 | 1 | -10 | -9 | 0
CCCNc1nc(N2CCN(c3ccccn3)CC2)nc2c1ncn2-c1ccsc1 | 2 | 12 | 8 | 0
O=C(Nc1ccccc1F)C1CC(=O)N(c2ccc(OCc3ccccc3)cc2)C1 (stereo not given) | 1 | -10 | 6 | 0
O=C1CSc2ccc(C(=O)NC3CCCc4ccccc43)cc2N1 (stereo not given) | -1 | 58* | 2 | 0
Cc1cncc(NC(=O)c2cc(N3CCOCC3)cc(-n3cc(NC(=O)Cc4ccccc4)cn3)c2)c1 | 0 | 40* | 17 | 0
CCN1CCc2c(sc(NC(C)=O)c2-c2nc3ccccc3s2)C1 | 0 | 69* | 10 | 0
CC(C)NC1CCC(Nc2cc(Nc3ccccc3C(N)=O)c(C(F)(F)F)cn2)CC1 (stereo not given) | -2 | 94* | 9 | 0
Cc1cc(NC(=O)C(C)N2CCCC2)no1 (stereo not given) | -1 | -4 | -18 | 1
CCOCCCNC(=O)/C(C#N)=C/c1cc(OC)c(O)c([N+](=O)[O-])c1 | -1 | 48* | 20 | 0
c1ccc(CNc2ncnc3sccc23)nc1 | -1 | -5 | 9 | 0
O=C(O)C1CCC(CN(Cc2cccc(Br)c2)C(=S)Nc2ccccc2F)CC1 (stereo not given) | 0 | 11 | 7 | 0
COC(=O)[C@@H]1CCCN1Cc1c(C(=O)N2CCCCCCC2)nc2sccn12 | 0 | 2 | -5 | 0
c1ccc(CNc2nc(Nc3nccc4ccccc34)nc3nc[nH]c23)cc1 | 0 | -8 | -12 | 0
C=CCn1c(-c2ccccc2)csc1=Nc1cccc(O)c1 | 2 | -23 | 4 | 0
O=C(CCN1CCN(c2ccccc2)CC1)N/N=C/c1ccc(O)c(O)c1O | 1 | 4 | 70* | -1
CC(C)c1ccc(N2C(=O)NC(=O)/C(=C/c3ccc(OCC(=O)O)cc3)C2=O)cc1 | -1 | 4 | 4 | 0
O=C(N/N=C/c1ccccc1O)c1ccccn1 | -1 | -55 | -39 | 0
SMILES | GPR151 ag | TEAD-YAP block | MITF primary | FBW7 activator
CC(NC(=O)c1cnc2ccccn12)c1ccc(F)cc1 (stereo not given) | 0 | 11 | 24 | 2.8*
COc1ccc2c(c1)c1c(n2Cc2ccccc2)CCCC1 | 0 | 3 | 16 | 1
O=c1nc2s/c(=C\c3ccco3)c(=O)n2nc1Cc1ccc(F)cc1 | 0 | 2 | 70* | -2
CCOc1ccc2nc(SCC(=O)n3c(C)c(C)c4ccccc43)sc2c1 | -1 | -8 | 7 | 0
COc1ccc(S(=O)(=O)NCC(c2cccs2)N2CCc3ccccc32)cc1 (stereo not given) | 0 | 4 | 8 | 0
CCCCOc1ccc(C(=O)CCNC(C(=O)O)C(C)O)cc1 (stereo not given) | -1 | -1 | -2 | 0
O=C1c2ccccc2C(=O)N1CCCCN(C(=O)c1ccc([N+](=O)[O-])cc1)c1ccc(Cl)cc1 | -2 | -10 | 1 | 0
CC1CCCN(c2ncnc3ccc([N+](=O)[O-])cc23)C1 (stereo not given) | 1 | 35* | 1 | 0
COc1ccc2c(c1)CC(C(=O)Nc1ccc(-c3cn[nH]c3C)cc1OCCN1CCCC1)CO2 (stereo not given) | 0 | -3 | -5 | 0
CNC(=O)c1ccccc1Nc1cc(Nc2ccc3c(c2)OCO3)ncc1C(F)(F)F | 0 | 41* | -7 | 0
CC(C)N(CCNc1nc(Nc2ccc(-n3ccnc3)cc2)nc2c1ncn2C(C)C)C(C)C | -1 | 60* | 5 | 1
Cc1cc(Nc2ccc(N3CCOCC3)cc2)nc(Nc2ccccc2)n1 | 4 | 66* | 4 | 0
COc1ccc(/C=C2/C(=N)N3C(=NC2=O)SN=C3S(C)(=O)=O)cc1OC | 0 | -7 | -13 | 0
c1ccc(N2CCN(c3nc(NC4CC4)c4ncn(-c5ccsc5)c4n3)CC2)nc1 | 1 | 49* | 0 | 0
COC(=O)c1ccc(-c2nc3cc(Cl)c(N)cc3s2)cc1 | -1 | 47* | -4 | 0
CCOC(=O)c1sc(NN=C(C#N)C#N)c(C(=O)OCC)c1C | 5 | 31 | 22 | 0
Cc1ccc(N2C(=O)C3C4C=CC(C4)C3C2=O)c(Br)c1 (stereo not given) | 0 | -4 | 3 | 0
C[C@@H](Cn1nnn(-c2ccccc2)c1=O)NC(=O)c1cnsc1 | 0 | 6 | 7 | 0
Cc1ccccc1OCC(=O)Nc1ncc(Cc2ccc(Br)cc2)s1 | 2 | 55* | -4 | 0
CC12CN(CO)CC(C)(CN(Cc3ccccc3)C1)C2=O | 1 | 8 | 7 | 2.6*
NS(=O)(=O)c1ccc(N=Cc2ccc[nH]2)cc1 | -1 | -5 | -2 | 0
COc1ccccc1-c1cc(C(=O)Nc2cc(OC)c(OC)c(OC)c2)no1 | 0 | 46* | 24 | 0
CN(C)c1ccc2c(c1)OC(N)=C(C#N)C2c1ccc(F)cc1 (stereo not given) | 1 | 3 | -8 | 0
COCCNc1nnc(-c2ccc([N+](=O)[O-])cc2)s1 | 1 | -25 | -6 | 0
Cc1nc(-c2ccc3cnc(Nc4ccc(-n5cnc(N6CCOCC6)n5)cc4)nc3c2)n[nH]1 | 0 | 29 | 42 | 1
SMILES | GPR151 ag | TEAD-YAP block | MITF primary | FBW7 activator
COc1ccc(CC(=O)Nc2ccc(C)c(C)c2)cc1OC | 1 | 8 | 2 | 0
C=CCOc1ccccc1CN1CCc2nnc(CNC(=O)C3CCCN(C)C3)n2CC1 (stereo not given) | -1 | 1 | 10 | 0
CC(=O)NC1=NN(C(C)=O)C(C)(c2ccccc2)S1 (stereo not given) | -1 | 61* | -4 | 0
CC[N+]1=C(C)C(C)(C)c2cc(C)ccc21 | 0 | 50* | 16 | 0
CC(=O)Nc1ccc(Nc2nc(-c3c(C)noc3C)nc3c2ncn3-c2ccsc2)cc1 | -2 | -3 | 10 | 0
Cc1ccc2c(c1)C(=Nc1ccc(I)cc1)C(=O)N2 | -1 | -9 | 21 | 2.1*
CCOC(=O)C1=C(N)N(c2ccc([N+](=O)[O-])cc2)C2=C(C(=O)CC(C)(C)C2)C1c1cccnc1 (stereo not given) | -1 | 8 | -2 | 1
CC(=O)Nc1ccc(Nc2nc(N3CCN(c4ccccn4)CC3)ncc2C)cc1 | 1 | 49* | 17 | 0
O=C(NC1CC1)c1ccc(-c2nc(NCCCN3CCCC3=O)c3ncn(-c4ccccc4)c3n2)cc1 | 0 | 64* | 1 | 0
CCOc1ccc(Nc2nc(N)c(C(=O)c3cccc(OC)c3)s2)cc1 | -1 | 61* | 3 | 0
